Measurements from PubChem BioAssay (NCATS).
Records with an inconclusive call do not appear. Entries that show only a call come without a potency. Unmarked numbers belong to inactive results. Activity calls are given as the source filed them. Calls follow the shape of the dose curve; as a rule, active = well fitted inhibition curve with a large enough effect; inconclusive = small, poorly fitted or top-dose-only effect; inactive = flat fitted curve, though single readings scatter.

Test: P-glycoprotein substrates identified in KB-8-5-11 adenocarcinoma cell line, qHTS therapeutic library screen (AID 1346987); also: nearly all actives have a fitted effect of over 65% in size
Settings: KB-8-5-11 (P-gp overexpressing) viability, CellTiter-Glo, 72 h; series mostly up to 44.5 µM
In short: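 Luminescence from CellTiter-Glo, read 5 min after addition, quantified survival of KB-8-5-11 (P-gp-overexpressing) cells exposed to compounds for 72 h. AC50 was derived from concentration-response curves.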
Potency is read from the fitted curve at half-maximal effect.

| Structure (SMILES) | activity change, negative = cytotoxicity | Potency | outcome |
| --- | --- | --- | --- |
| CC(=O)O[C@@H]1C[C@]2(C)[C@@]3(CCC4[C@@]5(C)CC[C@H](O[C@@H]6O[C@H](C(=O)O)[C@@H](O)[C@H](OC7OC(CO)C(O)C(O)[C@H]7O[C@@H]7O[C@@H](C)[C@H](O)[C@@H](O)[C@H]7O[C@@H]7OC[C@](O)(CO)[C@H]7O)[C@H]6OC6OC(CO)C(O)C(O)C6O)C(C)(C)C5CC[C@]42C)OC[C@@]12CCC(C)(C)CC23 (stereo not given in full) | -11.3% [at 9.29 µM] |  |  |
| CN(c1ccc(NC(=O)Nc2ccccc2)cc1)S(=O)(=O)c1cnn(-c2ccc(F)cc2)c1 |  | 11.6 µM (active) |  |
| NCCCC[C@H](NC(=O)[C@@H]1CCCN1C(=O)[C@@H]1CSSC[C@H](N)C(=O)N[C@@H](Cc2ccccc2)C(=O)N[C@@H](Cc2ccccc2)C(=O)N[C@@H](CCC(N)=O)C(=O)N[C@@H](CC(N)=O)C(=O)N1)C(=O)NCC(N)=O |  | inactive |  |
| CC(NC(=O)Cc1cc(F)cc(F)c1)C(=O)NC1C(=O)N(C)c2ccccc2-c2ccccc21 (stereo not given) |  | 14.6 µM (active) |  |
| CN(C)C(=O)COC(=O)c1cc(-c2ccc(C3CCNCC3)cc2)c2ccc(-c3ccc(C(F)(F)F)cc3)cc2c1 |  | 18.4 µM (active) |  |
| O=C(Nc1cnc(Cl)nc1)c1ccc(F)c(F)c1 |  | inactive |  |
| Nc1nc(Nc2ccc3c(c2)CCC(N2CCCC2)CC3)nn1-c1cc2c(nn1)-c1ccccc1CCC2 (stereo not given) |  | 14.6 µM (active) |  |
| CCOC(=O)Nc1ccc2c(c1)N(C(=O)CN(C)C)c1ccccc1CC2 |  | inactive |  |
| C[C@@H]1CC[C@]2(C(=O)O)CC[C@]3(C)C(=CCC4[C@@]5(C)CC[C@H](O)[C@](C)(C(=O)O)C5CC[C@]43C)C2[C@]1(C)O (stereo not given in full) |  | inactive |  |
| C[C@@H]1O[C@@H](O[C@H]2[C@H](OC(=O)[C@]34CCC(C)(C)C[C@H]3C3=CCC5[C@@]6(C)C[C@H](O)[C@H](O[C@@H]7O[C@H](CO)[C@@H](O)[C@H](O)[C@H]7O)[C@](CO)(C(=O)O)C6CC[C@@]5(C)[C@]3(C)C[C@H]4O)OC[C@H](O)[C@@H]2O)[C@H](O)[C@H](O)[C@H]1O[C@@H]1OC[C@@H](O)[C@H](O[C@@H]2OC[C@](O)(CO)[C@H]2O)[C@H]1O (stereo not given in full) |  | 2.45 µM (active) |  |
| C=C(C)C(=O)O[C@H]1C[C@@](C)(O)C2(O)CCC(C)(/C=C3/OC(=O)C(COC)=C31)O2 (stereo not given in full) |  | 6.4 µM (active) |  |
| COc1cc2[nH]c(C)c(CCN3CCN(c4ccccc4)CC3)c2cc1OC |  | inactive |  |
| COc1ccc(C2NC(=S)N3C(c4ccc(OC)c(OC)c4)NC(=S)N23)cc1OC (stereo not given) |  | inactive |  |
| C/C=C(/C)C(=O)OC1C=C2C3C(C)C(C)C(OC(=O)C(C)C(C)O)CC3(C)CCC2(C)C2(C)CC(OC(C)=O)C3C(C)(C)C(O)C(=O)CC3(C)C12 (stereo not given) |  | inactive |  |
| C=C(C)C1CC(O)C(C)C12CC(O)C1(C)OC1C2O (stereo not given) |  | 3.66 µM (active) |  |
| CC(C)C[C@H](CO)Nc1nc(S[C@@H](C)c2ccccc2)nc2nc(N)sc12 |  | inactive |  |
| O=S(=O)(N[C@H]1CCCC[C@@H]1N1CCOCC1)c1ccc(Cl)cc1 |  | inactive |  |
| O=P(O)(O)C(Sc1ccc(Cl)cc1)P(=O)(O)O |  | inactive |  |
| CN[C@@H]1CCc2[nH]c3ccc(C(N)=O)cc3c2C1 |  | inactive |  |
| Cc1cc(NC(=O)NCCN2CCC(O)(Cc3ccccc3)CC2)c2ccccc2n1 |  | inactive |  |

| Structure (SMILES) | activity change, negative = cytotoxicity | Potency | outcome |
| --- | --- | --- | --- |
| C=CC1(C)CC(O)C(C(=C)C(=O)OC)C(O)C1C(=C)CO (stereo not given) |  | inactive |  |
| CC(=O)O[C@H]1[C@H](O)C[C@@]2(C)C(CC[C@]3(C)C2CC=C2C4CC(C)(C)CC[C@]4(C(=O)O)CC[C@]23C)C1(C)C (stereo not given in full) |  | inactive |  |
| C/C(=C\CO[C@@H]1O[C@H](CO[C@H]2OC[C@](O)(CO)[C@H]2O)[C@@H](O)[C@H](O)[C@H]1O)C(C)(C)O |  | inactive |  |
| O=P(O)(O)C(O)(Cc1cnc2ccccn12)P(=O)(O)O |  | inactive |  |
| CC1(C)S[C@@H]2[C@H](NC(=O)[C@H](N)c3ccccc3)C(=O)N2[C@H]1C(=O)OCOC(=O)[C@@H]1N2C(=O)C[C@H]2S(=O)(=O)C1(C)C |  | inactive |  |
| Nc1ncnc2c1c(-c1ccc(Cl)cc1)nn2-c1cccc(-c2cnnn2Cc2cccc(-c3ccccc3)c2)c1 |  | 16.4 µM (active) |  |
| Cc1cc(N2CCOCC2)ccc1Nc1nc(NC2CCCCC2)c2[nH]cnc2n1 |  | 1.3 µM (active) |  |
| Cn1ncc(Cl)c1-c1cc(C(=O)N[C@H](CN)Cc2ccc(F)c(F)c2)oc1Cl |  | 16.4 µM (active) |  |
| C[C@@]12C(=O)N(c3ccc(C(=O)Nc4cccc5cccnc45)cc3)C(=O)[C@@H]1[C@@H]1C=C[C@H]2C1 |  | inactive |  |
| OC[C@H]1O[C@@H](OC/C=C/c2ccc(O)cc2)[C@H](O)[C@@H](O)[C@@H]1O |  | inactive |  |
| CCNC(=O)Nc1ccc(-c2nc3c(c(N4CCOCC4C)n2)CCN(C2COC2)C3)cc1 (stereo not given) |  | 1.84 µM (active) |  |
| C[C@@H]1CC[C@@]23CC[C@]4(C)[C@@](C=CC5[C@@]6(C)CC[C@H](O)C(C)(C)C6CC[C@]54C)(OC2=O)C3[C@H]1C (stereo not given in full) |  | inactive |  |
| CC(=O)O[C@@H]1[C@H](O[C@@H]2O[C@@H](CO)[C@H](O)[C@H]2O)[C@@H](O[C@@H]2O[C@@H](C)[C@H](O[C@@H]3OC[C@@H](O)[C@H](O)[C@H]3O)[C@@H](O)[C@H]2O)[C@H](OC(=O)[C@]23CCC(C)(C)C[C@H]2C2=CCC4[C@@]5(C)CC[C@H](O[C@@H]6O[C@H](C(=O)O)[C@@H](O)[C@H](O)[C@H]6O[C@@H]6O[C@H](CO)[C@H](O)[C@H](O)[C@H]6O)[C@@](C)(C=O)C5CC[C@@]4(C)[C@]2(C)C[C@H]3O)O[C@@H]1C (stereo not given in full) |  |  | inactive [at 9.29 µM] |
| Oc1cccc(C2NC(=S)Nc3cccc(F)c32)c1 (stereo not given) |  | 23.1 µM (active) |  |
| CC(C)CCCCC(=O)N[C@@H](CO)C(=O)N[C@@H](CC(C)C)C(=O)[C@@]1(CO)CO1 |  | inactive |  |
| C/C=C1\NC(=O)[C@H]2CSSCC/C=C/[C@H](CC(=O)N[C@H](C(C)C)C(=O)N2)OC(=O)C(C(C)C)NC1=O (stereo not given in full) |  | 20.6 µM (active) |  |
| CCCCCCCCCCCCCCCC(=O)O[C@@H]1CC(C)=C(/C=C/C(C)=C/C=C/C(C)=C/C=C/C=C(C)/C=C/C=C(C)/C=C/C2=C(C)C[C@@H](OC(=O)CCCCCCCCCCCCCCC)CC2(C)C)C(C)(C)C1 |  | inactive |  |
| CC1(C)Oc2ncnc(N)c2N=C1c1ccc(C23CCC(CC(=O)O)(CC2)CC3)cc1 |  | inactive |  |
| NCCOc1cc(C(=O)Nc2cc(OCCN)c3ccccc3n2)nc(C(=O)Nc2cc(OCCN)c3ccccc3n2)c1 |  | inactive |  |
| C[C@H](CN(C)C)Oc1nc(Nc2cc3cccc(Cl)c3cn2)cnc1C#N |  | 2.91 µM (active) |  |
